Pin1 inh = human Pin1 inhibition. AID 504891. 390,000 compounds, 0.009% hits. Potency, µM (doses to about 115 µM), inactives show at the highest dose activity, negative = inhibition, most hits filed as inhibitors. Pin1 FP peptide displacement, HiFluor488, 10 min; active means well fitted inhibition curve with a large enough effect in the polarisation, with a control signal flat, not every such curve was filed as active; inconclusive means small, poorly fitted or top-dose-only effect, or effect the other way, or a change in a side signal; inactive means no such curve, though single readings can be large or run the other way; the % refers to the polarisation; further: potency means the concentration at half of the fitted maximal effect
Target sequence (Q13526 whole entry, looked up): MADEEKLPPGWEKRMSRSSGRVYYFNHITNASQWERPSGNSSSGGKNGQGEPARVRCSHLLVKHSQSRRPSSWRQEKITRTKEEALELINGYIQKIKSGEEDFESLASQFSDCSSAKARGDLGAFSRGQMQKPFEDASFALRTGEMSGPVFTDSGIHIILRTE
Tb PFK block = inhibitors of T. brucei phosphofructokinase. O15648. T. brucei PFK, ADP-Glo luminescence. Potency, µM (top dose mostly 57.5 µM), without a hit: at the highest dose activity, negative = inhibition, most hits filed as inhibitors. 330,000 compounds, 0.17% hits;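 further: potency means the concentration at half of the fitted maximal effect; 0% = uninhibited 1x PFK enzyme wells and -100% = no-enzyme wells; nearly all actives have a fitted effect of over 60% in size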
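Activity is normalized to no-enzyme wells (full inhibition) and 1.25 nM enzyme wells (no inhibition). Reaction: 0.5 mM F6P, 0.1 mM ATP, 45 min RT, ADP-Glo luminescence; concentration-response curves fitted and classed by quality.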
Tb PGK inh = inhibitors of T. brucei phosphoglycerate kinase | PGK/GAPDH coupled, Kinase-Glo luminescence, 60 min | P07378 | 380,000 compounds, 0.043% hits | Potency, µM (highest dose often 57.5 µM), for the others: top-dose activity change, negative = inhibition, hits mostly inhibitors | AID 602233; further: potency means the concentration at half of the fitted maximal effect; nearly all actives have a fitted effect of over 60% in size
Target sequence (P07378 whole entry, looked up): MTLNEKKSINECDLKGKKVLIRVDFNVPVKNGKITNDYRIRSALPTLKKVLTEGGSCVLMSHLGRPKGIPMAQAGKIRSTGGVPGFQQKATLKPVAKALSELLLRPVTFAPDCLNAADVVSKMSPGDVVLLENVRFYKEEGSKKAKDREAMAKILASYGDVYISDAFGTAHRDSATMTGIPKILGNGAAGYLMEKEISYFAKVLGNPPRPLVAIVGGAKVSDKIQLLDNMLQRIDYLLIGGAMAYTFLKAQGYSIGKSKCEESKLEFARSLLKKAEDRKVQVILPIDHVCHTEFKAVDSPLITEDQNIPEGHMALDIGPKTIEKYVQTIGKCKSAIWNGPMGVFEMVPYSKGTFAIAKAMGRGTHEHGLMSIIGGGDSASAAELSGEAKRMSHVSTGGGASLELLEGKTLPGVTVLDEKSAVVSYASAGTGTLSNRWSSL
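Luminescent ATP detection (Kinase-Glo Plus) follows a 60-minute room-temperature incubation, with wells lacking PGK as controls. Buffer: 100 mM TEA (pH 7.6), 5 mM MgCl2, 0.01% Tween-20. Coupling enzyme GAPDH (100 nM final) supplies unstable 1,3-BPG in-well.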
PI4K2A block = PI4K2A (human) kinase inhibition | Q9BTU6 | purified PI4K2A, ADP-Glo luminescence, 1 h; hits give low values | activity change, negative = inhibition, % at 76.9 µM | 420,000 compounds, 0.13% hits; in the data active means activity change below about -50%; inconclusive means mostly about -30% to -49%;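 further: -100% = wells without enzyme as full effect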
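In this quantitative HTS, ADP production by PI4K2A was quantified luminescently after 1 h at ambient temperature; 100 microM adenosine served as plate-quality control.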
PI5P4Ka inh = blocks human PI5P4K alpha kinase activity; P48426; PI5P4Kalpha enzyme, ADP-Glo luminescence, 60 min; hits give low values; max response, %; 330,000 compounds, 1.2% hits; active means max response of -50% or lower; inconclusive means between -30% and -50%; inactive means -30% or higher; further: value at the top dose of about 77 µM
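ADP-Glo luminescence end-point read after a 60 min room-temperature kinase reaction of PI5P4Kalpha plus substrate, initiated with ATP at 5 microM final. Buffer: 0.038 M HEPES pH 7.4, EGTA, 0.1% CHAPS, 5% DMSO.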
The depositor's hits bear a star; i = inactive; u = inconclusive; x = not tested or not shown. The sample as a whole holds a higher share of hits than the screen did. Unless noted, the call rests on the fitted dose curve; in most records, active means well fitted curve in the direction sought with a large enough effect; inconclusive means small, poorly fitted or top-dose-only effect, or another doubt; inactive means no such curve, though single readings can be large; an effect the other way counts as inactive or inconclusive. Unless noted, on the % scale 0 is the no-effect control and ±100 the full control effect.

SMILES	Pin1 inh	Tb PFK block	Tb PGK inh	PI4K2A block	PI5P4Ka inh
N#Cc1cnn(-c2ccc(F)cc2)c1N	-0.9%	0.0%	-5.2%	2.1	-51.6*
O=C1CCc2cc(S(=O)(=O)Nc3ccc(Cl)c(Cl)c3)ccc2N1	-1.4%	x	x	x	x
Cc1c(P(=S)(c2ccccc2)c2ccccc2)c2ccccc2n1C/C=C/c1ccccc1	0.7%	x	x	x	x
O=C(Nc1ccc2cn[nH]c2c1)c1c(Cl)cccc1Cl	-11.5%	-13.8%	4.6%	-2.0	-24.1
O=C(CO)[C@@H](O)[C@H](O)[C@@H](O)CO	x	x	x	1.9	x
C[n+]1cccc2c(Br)ccc([O-])c21	u	-8.4%	4.7%	-61.1*	-16.1
CC(C)(C)c1ccc(S(=O)(=O)/N=C2\C=C(NS(=O)(=O)c3ccccc3)C(=O)c3ccccc32)cc1	-4.7%	8.3%	-15.6%	-19.3	u
COc1ccc2ccc3c(c2c1)N=C[C@]1(O3)N(C)c2ccccc2C1(C)C	2.8%	u	-0.4%	-68.1*	u
O=C(O)c1ccccc1-c1c2cc(I)c(=O)c(I)c-2oc2c(I)c(O)c(I)cc12	u	x	u	u	-98.6*
C=CCN(C(=O)[C@@H](C1CC1)[C@@H](O)c1ccc(Cl)cc1)c1ccccc1	x	x	x	2.7	x
O=C(O)c1cc(-c2ccc(/C=N/Nc3ccc([N+](=O)[O-])cn3)o2)ccc1Cl	67.2%	-4.6%	-8.7%	-10.6	-61.0*
COC(=O)[C@]12C[C@H](CC(=O)NCc3ccc(C)o3)C(=O)N(CCc3ccc(OC)c(OC)c3)C1=C[C@H](C(C)(C)C)O[C@@H]2C	x	x	x	-7.9	x
CCOc1cc(/C=C2\SC(=O)N(CC(=O)Nc3ccccc3F)C2=O)cc([N+](=O)[O-])c1O	u	-6.7%	-6.8%	2.0	-54.8*
C=CCn1c(SCC(=O)NCCCC)nc2scc(-c3ccco3)c2c1=O	u	-7.4%	-7.9%	u	-57.5*
Cc1ccc(C2C(C#N)=C(N)Oc3n[nH]c(-c4cccs4)c32)cc1 (stereo not given)	-1.2%	-0.9%	4.1%	1.4	u
OC(c1ccc(Cl)c(F)c1)c1ncc(-c2ccc(Cl)cc2)[nH]1 (stereo not given)	x	x	x	-0.2	15.0
COC(=O)[C@]12C[C@H](CC(=O)NCc3ccc(OC)c(OC)c3)C(=O)N(Cc3ccc(Cl)cc3Cl)C1=C[C@H](C(C)C)O[C@@H]2C1CC1	x	x	x	-4.6	x
COc1ccc(C)cc1Nc1n[n+](-c2ccccc2)c(-c2c(OC)ccc3ccccc23)s1	1.8%	0.0%	7.1%	2.4	-54.5*
COc1cc(/C=C2\SC(=O)N(c3ccccc3Cl)C2=O)cc([N+](=O)[O-])c1O	-26.5%	21.3%	-10.3%	-1.2	-53.4*
N=C(N)c1ccc(N=Nc2c(O)ccc3c2[nH]c2ccccc23)cc1	u	x	-10.9%	-8.6	-71.0*
Cc1ccc(S(=O)(=O)/N=C2/C=C(Sc3ncn[nH]3)C(=O)c3ccccc32)cc1	x	u	u	-69.9*	-99.9*
COc1cc(NC(=O)c2cnn3c(C)cc(C)nc23)cc(OC)c1OC	x	x	x	1.5	x
Cc1ccc(NS(=O)(=O)c2cc3c(cc2F)NC(=O)CC3)cc1C	-4.6%	x	x	x	x
CCOC(=O)COc1ccc(Br)cc1/C=C/c1[nH]c(=O)[nH]c(=O)c1[N+](=O)[O-]	-9.6%	-2.4%	-6.6%	u	-58.7*
Cn1c2cc(Br)sc2c2cnn(Cc3ccccc3F)c(=O)c21	-0.7%	x	x	x	x
SMILES	Pin1 inh	Tb PFK block	Tb PGK inh	PI4K2A block	PI5P4Ka inh
Cc1cc(C)cc(N=Cc2ccc([N+](=O)[O-])s2)c1	u	-10.1%	-3.5%	-12.6	-4.0
O=C1c2cccc3c([N+](=O)[O-])c(O)cc(c23)C(=O)N1Nc1ccccc1	u	-1.2%	-9.6%	0.6	-60.8*
Cc1nc(CN(C)c2ncnc3cc(-c4ccc5c(c4)OCO5)ccc23)cs1	-2.7%	x	x	x	x
Cc1c(N=C2C=C(Br)C(=O)C(Br)=C2)c(=O)n(-c2ccccc2)n1C	0.2%	-7.4%	1.8%	0.2	-78.5*
CS(=O)(=O)C1=NSC2=NC(=O)/C(=C\c3ccc(-c4ccccc4)o3)C(=N)N21	x	-15.4%	x	x	x
CC1(C)C(/C=C/C=C/C=C/C=C2\N(CCCCS(=O)(=O)O)c3ccc4ccccc4c3C2(C)C)=[N+](CCCCS(=O)(=O)[O-])c2ccc3ccccc3c21	u	x	u	-64.7*	-89.8*
Cc1ccc(-c2nc(-c3ccccn3)no2)cc1	2.8%	u	u	-75.5*	u
COC(=O)/C=C1\S/C(=N/N=C/c2ccccc2)NC1=O	2.9%	0.0%	-6.8%	-0.2	-0.7
Cc1c(C=Nc2ccc(S(=O)(=O)CCO)cc2)c(O)[nH]c(=O)c1C#N	u	x	-2.8%	-13.1	-77.7*
CC1=C(C(=O)OCc2ccccc2)C(c2ccccc2Cl)NC(=O)N1C (stereo not given)	u	1.4%	i	10.9	3.0
COc1ccc(NC(=O)CSc2nc(NS(=O)(=O)c3ccccc3)cc(=O)[nH]2)cc1	x	u	u	-52.8*	x
Cn1cccc1C(=O)N1CCN(S(=O)(=O)c2ccc(Br)s2)CC1	x	x	x	-3.8	x
O=C1C(Cl)=C(N2CCC(C(=O)O)CC2)C(=O)c2ccccc21	-10.0%	-19.6%	-14.3%	-14.7	u
Cc1cc2c(s1)c1cnn(Cc3ccc(Cl)cc3)c(=O)c1n2C	41.7%	x	x	x	x
CCCCCCn1c(=O)c2c(ncn2C)n(C)c1=O	x	x	x	-0.4	x
CCCCCCCCN1C(=O)[C@@H](CC(=O)NCCCOC)C[C@@]2(C(=O)OC)C1=C[C@H](COCc1ccccc1)O[C@@H]2C	x	x	x	1.6	x
O=c1[nH]c(Nc2ccc(F)cc2)cc2ccccc12	u	-2.8%	-16.9%	-51.3*	x
N#Cc1c(NC(=O)c2ccccc2)sc2c1CCCCC2	4.6%	-2.8%	-0.7%	-8.4	6.2
Cn1cc(-c2cccc3[nH]cc(-c4ccccc4)c23)c2ccccc21	x	x	x	-3.0	x
O=C(Nc1cccc([N+](=O)[O-])c1)NC1CCCCN(Cc2ccc(Cl)cc2)C1=O (stereo not given)	x	x	x	0.9	x
C/C(=N\NC(=O)c1nc2ccccn2c1C)c1cc2ccccc2o1	2.7%	-0.8%	i	-3.9	2.0
O=C(N/N=C/c1cc([N+](=O)[O-])ccc1O)c1ccc(COc2ccc3c(c2)CCC3)o1	14.1%	-1.2%	0.0%	-8.6	-56.1*
N#CC1=C(N)Oc2n[nH]c(-c3ccccc3)c2C1c1ccsc1 (stereo not given)	-4.7%	-3.7%	-4.4%	-2.9	-65.0*
C#CCOCCOCCOCCNc1nc(N2CCN(C(=O)CCCCCCCCCCNC(=O)[C@H](CO)n3cc(CCCSC)nn3)CC2)nc(N2CCN(C(=O)CCCCCCCCCCNC(=O)[C@H](CCCN=C(N)N)n3cc(C[C@@H](C)CC)nn3)CC2)n1	260.1%	u	-2.0%	2.0	-79.0*
COc1ccccc1-c1cn[nH]c(=S)n1	1.8%	-24.5%	-0.9%	-4.5	-69.6*
Cc1ccc(Nc2nnc(SCC(=O)c3ccc(O)cc3O)s2)cc1	-7.9%	-2.8%	2.0%	2.5	-55.7*
CC(/C=C/c1ccccc1F)=N\NC(=O)c1ccc(Cl)cc1	-7.0%	-1.4%	i	-1.0	-68.2*
Cc1c(C=Nc2ccc(S(=O)(=O)N(C)C)cc2)c(O)[nH]c(=O)c1C#N	u	x	i	-1.3	-90.2*
COCCn1c(C)cc(C(=O)COC(=O)c2ccc3ncsc3c2)c1C	7.0%	-20.6%	-5.1%	-29.4	-57.8*
Cc1ccc(C(=O)CSc2nnc(-c3ccco3)n2C)cc1	-0.9%	0.3%	i	-0.6	-56.3*
